Of roughly 8,800 targets only a part is listed; those with a hit were picked by preference. About 0.5% of all pairs of compound and target were hits. Unmarked numbers belong to inactive results.
Legend:
Experiment in all cases: log2 fold change, soluble protein after heating vs DMSO (PISA); higher = thermal stabilisation; K562 lysate, 10 uM; active = over 0.2 and 3.5 SD of the protein, either way, in both replicates (recomputed)
[1] = compound: C1=CC=C(C=C1)[C@H](COC2=CC3=C(C=C2)NC(=O)N3)NC(=O)C4=CC=CN(C4=O)CC5=CC(=C(C=C5)F)F
Outline: (§1)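 Values give the log-two fold change in thermal stability against solvent controls, from duplicates. Crude K562 extract at 1 mg/mL protein, made by dounce homogenisation in PBS pH 7.4 with 1 mM MgCl2, was treated with 10 μM compound for 30 min. After 3 min heating across 48°C-58°C, aliquots were pooled, adjusted to 0.5% NP-40 at 4°C and centrifuged at 21,000xg for 90 min. The supernatant was measured by TMTpro 16plex LC-MS/MS with channel sums equalised.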

[2] = compound: CC1=C(SC2=C1C(=N[C@H](C3=NN=C(N32)C)CC(=O)N)C4=CC=C(C=C4)Cl)C
Outline: as §1

[3] = compound: CC1=C2C(=CC=C1)N=C(N(C2=O)C3=CC=CC=C3C)CN4C=NC5=C(N=CN=C54)N
Outline: as §1

[4] = compound: Cc1sc2c(c1C)C(c1ccc(Cl)cc1)=N[C@@H](CC(=O)OC(C)(C)C)c1nnc(C)n1-2
Outline: as §1

[5] = compound: c1ccc([C@@H]2C[C@H]2NC2CCNCC2)cc1
Outline: as §1

UniProt Q96NT1, sequence (Q96NT1 whole entry, looked up): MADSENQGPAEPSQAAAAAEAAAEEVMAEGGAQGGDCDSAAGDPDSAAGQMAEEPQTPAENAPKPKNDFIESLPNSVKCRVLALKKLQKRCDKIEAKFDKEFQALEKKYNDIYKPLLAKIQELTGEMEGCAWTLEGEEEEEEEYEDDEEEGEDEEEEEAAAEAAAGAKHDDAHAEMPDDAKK
UniProt P49116, sequence (P49116 whole entry, looked up): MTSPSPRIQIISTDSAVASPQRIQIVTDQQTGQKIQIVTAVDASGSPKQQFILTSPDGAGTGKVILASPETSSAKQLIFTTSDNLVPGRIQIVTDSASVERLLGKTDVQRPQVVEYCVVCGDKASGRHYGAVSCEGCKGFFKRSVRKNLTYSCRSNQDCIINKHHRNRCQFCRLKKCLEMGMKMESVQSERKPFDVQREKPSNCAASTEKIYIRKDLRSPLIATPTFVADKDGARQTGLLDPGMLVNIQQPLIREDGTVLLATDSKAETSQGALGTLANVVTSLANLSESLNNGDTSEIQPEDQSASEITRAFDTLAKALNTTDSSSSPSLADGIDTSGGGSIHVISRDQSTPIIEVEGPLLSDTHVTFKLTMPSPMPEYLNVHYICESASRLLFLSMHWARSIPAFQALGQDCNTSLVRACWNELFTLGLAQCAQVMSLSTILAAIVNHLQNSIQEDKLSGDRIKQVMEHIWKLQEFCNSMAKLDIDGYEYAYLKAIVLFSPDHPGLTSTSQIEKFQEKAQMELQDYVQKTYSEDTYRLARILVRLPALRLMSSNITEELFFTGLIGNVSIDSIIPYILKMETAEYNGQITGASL
UniProt Q6GQQ9, sequence (Q6GQQ9 whole entry, looked up): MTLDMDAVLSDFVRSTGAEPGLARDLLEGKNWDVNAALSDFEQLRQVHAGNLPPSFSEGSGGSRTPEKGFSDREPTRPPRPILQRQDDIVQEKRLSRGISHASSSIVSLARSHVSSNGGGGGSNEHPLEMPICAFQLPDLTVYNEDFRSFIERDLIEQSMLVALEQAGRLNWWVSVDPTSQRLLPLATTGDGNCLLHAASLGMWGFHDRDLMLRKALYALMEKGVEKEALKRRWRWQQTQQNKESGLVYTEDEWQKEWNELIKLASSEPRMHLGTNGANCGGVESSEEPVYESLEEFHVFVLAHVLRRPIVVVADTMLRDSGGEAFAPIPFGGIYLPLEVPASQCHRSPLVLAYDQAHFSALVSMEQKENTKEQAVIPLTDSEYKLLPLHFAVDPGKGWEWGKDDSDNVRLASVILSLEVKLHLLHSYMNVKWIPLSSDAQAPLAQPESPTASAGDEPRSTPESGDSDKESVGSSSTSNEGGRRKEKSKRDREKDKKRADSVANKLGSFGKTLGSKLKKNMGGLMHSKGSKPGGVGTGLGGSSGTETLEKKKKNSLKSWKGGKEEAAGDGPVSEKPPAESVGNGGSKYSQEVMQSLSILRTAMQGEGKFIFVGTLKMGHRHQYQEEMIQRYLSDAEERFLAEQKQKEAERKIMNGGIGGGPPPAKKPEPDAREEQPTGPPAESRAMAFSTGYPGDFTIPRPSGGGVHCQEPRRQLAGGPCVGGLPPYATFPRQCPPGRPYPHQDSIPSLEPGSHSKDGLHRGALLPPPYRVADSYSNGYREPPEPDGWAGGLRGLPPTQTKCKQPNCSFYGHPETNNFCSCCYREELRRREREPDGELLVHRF
UniProt Q9BTX1, sequence (Q9BTX1 whole entry, looked up): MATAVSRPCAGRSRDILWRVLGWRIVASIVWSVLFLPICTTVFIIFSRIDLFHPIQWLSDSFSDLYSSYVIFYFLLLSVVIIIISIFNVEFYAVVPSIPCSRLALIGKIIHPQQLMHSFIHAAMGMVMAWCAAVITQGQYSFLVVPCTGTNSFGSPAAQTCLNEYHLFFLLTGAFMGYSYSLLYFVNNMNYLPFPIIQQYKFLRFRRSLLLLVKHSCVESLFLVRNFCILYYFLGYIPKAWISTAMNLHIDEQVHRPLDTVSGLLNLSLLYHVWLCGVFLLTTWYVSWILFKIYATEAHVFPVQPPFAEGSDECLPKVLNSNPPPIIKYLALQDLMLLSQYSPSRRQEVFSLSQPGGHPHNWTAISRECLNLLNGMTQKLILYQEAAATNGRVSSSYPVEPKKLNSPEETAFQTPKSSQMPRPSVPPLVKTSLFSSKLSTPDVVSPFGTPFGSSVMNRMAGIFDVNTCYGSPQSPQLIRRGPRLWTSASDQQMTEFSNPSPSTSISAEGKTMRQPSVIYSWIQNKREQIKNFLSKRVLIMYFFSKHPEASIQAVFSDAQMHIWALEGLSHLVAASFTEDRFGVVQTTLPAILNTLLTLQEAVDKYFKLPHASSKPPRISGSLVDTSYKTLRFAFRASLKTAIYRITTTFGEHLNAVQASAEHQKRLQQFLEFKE
UniProt O60934, sequence (O60934 whole entry, looked up): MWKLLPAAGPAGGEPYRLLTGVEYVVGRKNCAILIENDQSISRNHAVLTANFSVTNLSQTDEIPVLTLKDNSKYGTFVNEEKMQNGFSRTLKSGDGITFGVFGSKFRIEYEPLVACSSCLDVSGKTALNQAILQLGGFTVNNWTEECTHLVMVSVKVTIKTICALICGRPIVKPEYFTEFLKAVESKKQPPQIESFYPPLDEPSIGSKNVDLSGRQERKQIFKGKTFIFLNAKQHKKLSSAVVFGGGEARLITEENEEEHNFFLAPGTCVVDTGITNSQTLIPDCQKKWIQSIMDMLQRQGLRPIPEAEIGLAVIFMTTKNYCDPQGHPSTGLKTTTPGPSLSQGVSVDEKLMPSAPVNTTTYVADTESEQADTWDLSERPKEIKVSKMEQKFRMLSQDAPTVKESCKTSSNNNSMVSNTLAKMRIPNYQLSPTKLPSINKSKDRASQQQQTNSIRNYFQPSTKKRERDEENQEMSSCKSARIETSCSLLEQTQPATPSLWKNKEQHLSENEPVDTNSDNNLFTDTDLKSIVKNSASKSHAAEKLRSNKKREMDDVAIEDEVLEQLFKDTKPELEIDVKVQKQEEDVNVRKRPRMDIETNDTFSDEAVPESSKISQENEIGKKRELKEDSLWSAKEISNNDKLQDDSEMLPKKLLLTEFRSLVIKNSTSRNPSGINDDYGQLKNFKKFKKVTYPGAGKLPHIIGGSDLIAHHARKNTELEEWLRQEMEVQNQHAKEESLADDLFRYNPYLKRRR
UniProt Q9Y5A7, sequence (Q9Y5A7 whole entry, looked up): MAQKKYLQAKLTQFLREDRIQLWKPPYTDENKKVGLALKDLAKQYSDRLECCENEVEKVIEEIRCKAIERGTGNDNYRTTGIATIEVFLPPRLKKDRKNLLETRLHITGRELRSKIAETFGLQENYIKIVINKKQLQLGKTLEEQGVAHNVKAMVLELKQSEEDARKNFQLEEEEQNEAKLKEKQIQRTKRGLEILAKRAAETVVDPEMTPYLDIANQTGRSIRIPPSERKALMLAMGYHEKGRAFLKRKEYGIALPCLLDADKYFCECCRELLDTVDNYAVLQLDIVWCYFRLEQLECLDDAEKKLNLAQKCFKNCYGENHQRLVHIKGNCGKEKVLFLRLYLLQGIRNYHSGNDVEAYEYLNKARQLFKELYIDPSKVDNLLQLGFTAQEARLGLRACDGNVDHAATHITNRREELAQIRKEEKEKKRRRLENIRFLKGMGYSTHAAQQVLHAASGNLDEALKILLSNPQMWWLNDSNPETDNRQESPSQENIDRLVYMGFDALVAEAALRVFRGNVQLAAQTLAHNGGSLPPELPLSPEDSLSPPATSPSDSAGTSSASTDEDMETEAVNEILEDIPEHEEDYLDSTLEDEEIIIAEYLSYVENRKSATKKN
UniProt O00483, sequence (O00483 whole entry, looked up): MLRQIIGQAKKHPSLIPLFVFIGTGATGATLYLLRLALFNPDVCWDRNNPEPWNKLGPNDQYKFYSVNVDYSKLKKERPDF
UniProt P04150, sequence (P04150 whole entry, looked up): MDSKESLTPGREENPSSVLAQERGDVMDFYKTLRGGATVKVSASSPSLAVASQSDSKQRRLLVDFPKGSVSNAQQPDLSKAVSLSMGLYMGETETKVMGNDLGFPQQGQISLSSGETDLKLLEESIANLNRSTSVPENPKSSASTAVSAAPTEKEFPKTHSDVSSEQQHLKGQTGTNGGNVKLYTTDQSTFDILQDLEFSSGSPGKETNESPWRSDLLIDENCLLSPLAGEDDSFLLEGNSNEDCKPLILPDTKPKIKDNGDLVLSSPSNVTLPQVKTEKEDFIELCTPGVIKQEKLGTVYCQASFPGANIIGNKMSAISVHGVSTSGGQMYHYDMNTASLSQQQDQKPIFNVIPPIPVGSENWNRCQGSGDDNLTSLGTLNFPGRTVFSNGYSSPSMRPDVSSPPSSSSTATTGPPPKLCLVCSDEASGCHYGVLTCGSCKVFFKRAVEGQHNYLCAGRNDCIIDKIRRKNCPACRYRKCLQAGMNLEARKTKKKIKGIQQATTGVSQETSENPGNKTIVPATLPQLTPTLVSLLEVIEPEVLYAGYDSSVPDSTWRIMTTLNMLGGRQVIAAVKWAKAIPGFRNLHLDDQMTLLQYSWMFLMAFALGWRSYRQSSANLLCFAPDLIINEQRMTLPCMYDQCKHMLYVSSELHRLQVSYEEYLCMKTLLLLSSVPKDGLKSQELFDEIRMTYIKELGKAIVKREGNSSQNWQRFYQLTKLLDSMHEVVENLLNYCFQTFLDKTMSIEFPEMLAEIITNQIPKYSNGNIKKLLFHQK
UniProt Q9Y5N5, sequence (Q9Y5N5 whole entry, looked up, one chain of several): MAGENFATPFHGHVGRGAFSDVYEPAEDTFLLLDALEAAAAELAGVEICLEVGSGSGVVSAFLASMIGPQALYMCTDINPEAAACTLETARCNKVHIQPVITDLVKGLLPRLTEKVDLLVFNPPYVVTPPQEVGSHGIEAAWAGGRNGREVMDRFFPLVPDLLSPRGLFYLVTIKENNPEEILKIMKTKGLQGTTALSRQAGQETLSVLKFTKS

Row | Target | log2 fold change [1] | log2 fold change [2] | log2 fold change [3] | log2 fold change [4] | log2 fold change [5]
1 | NUB1 (UniProt Q9Y5A7) | -0.011 | 0.029 | 0.025 | 0.013 | 0.039
2 | NEK7 (UniProt Q8TDX7) | 0.03 | -0.032 | -0.004 | -0.076 | 0.026
3 | N6AMT1 (UniProt Q9Y5N5) | -0.046 | -0.086 | -0.046 | -0.011 | 0.052
4 | MRPL51 (UniProt Q4U2R6) | -0.001 | -0.053 | 0.043 | 0.066 | -0.109
5 | OSBPL6 isoform 5 (UniProt Q9BZF3) | 0.014 | -0.023 | 0.02 | 0.023 | -0.087
6 | NAP1L5 (UniProt Q96NT1) | 0.082 | -0.023 | -0.028 | -0.082 | 0.304
7 | NCAPH (UniProt Q15003) | -0.025 | 0.015 | 0.021 | -0.023 | 0.024
8 | MRPS18A isoform 2 (UniProt Q9NVS2) | 0.005 | -0.101 | 0.054 | 0.066 | 0.2
9 | NR3C1 isoform 3 (UniProt P04150) | 0.292 (active) | 0.034 | -0.001 | -0.035 | 0.084
10 | NBN (UniProt O60934) | 0.074 | 0.046 | 0.003 | -0.011 | 0.059
11 | NDUFA4 (UniProt O00483) | -0.019 | -0.048 | -0.063 | 0.035 | 0.287
12 | NOSTRIN (UniProt Q8IVI9) | -0.061 | 0.039 | 0.017 | -0.092 | 0.017
13 | NDC1 (UniProt Q9BTX1) | 0.001 | -0.055 | 0.003 | 0.02 | -0.172
14 | NR2C2 isoform 2 (UniProt P49116) | -0.078 | -0.08 | -0.04 | 0.243 | 0.047
15 | NCK1 (UniProt P16333) | 0.018 | 0 | 0.022 | 0.003 | 0.049
16 | MSH6 (UniProt P52701) | -0.021 | 0.01 | 0.034 | 0.006 | 0.014
17 | OTUD7B (UniProt Q6GQQ9) | -0.004 | 0 | -0.001 | -0.02 | 0.035

From the supplement of paper PMC10849652
